The whole screen tested about 1,400 compounds, of which about 560 (40%) were called active. So high a share suggests a set chosen from earlier hits. This is one part of the list. A number with no mark means an inactive call.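 Rule for the calls: active = mean inhibition over duplicate tests at 10 µM above 50%; inactive = the rest.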
assay: ASC/caspase-1 reporter retest in S. cerevisiae at one dose, specificity check for NALP1 project (AID 488857); settings: S. cerevisiae ASC/Caspase-1, beta-galactosidase luminescence, 24 h; at 10 µM; hits give high values

Row | SMILES | inhibition
1 | O=C(COc1ccc(CO)cc1Cl)Nc1ccc(F)cc1 | 38.2%
2 | OC(COCc1ccc2c(c1)OCO2)CN1CCN(Cc2ccccc2)CC1 (configuration not stated) | 35.2%
3 | OC(COc1ccc2c(c1)CCC2)CN1CCN(c2ccccc2F)CC1 (configuration not stated) | 78% (active)
4 | O=C1c2ccccc2C(O)N1c1cccnc1 (configuration not stated) | 23.4%
5 | O=C(Nc1nccs1)c1sc2ccccc2c1Cl | 80.7% (active)
6 | CN1/C(=C\C(=O)c2cccs2)C(C)(C)c2ccccc21 | 40%
7 | O=C(O)[C@@H](c1ccccc1)N1Cc2ccccc2C1=O | 22.6%
8 | O=C1C=CCC(/C=C/c2ccccc2)O1 (configuration not stated) | 63% (active)
9 | CCNc1c(C(=O)O)ccc2c1C(=O)c1ccccc1C2=O | 39.5%
10 | Nc1c2c(nc3sc4c(c13)CCCCC4)CCCCC2 | 69% (active)
11 | CCOC(=O)N1CCN(c2c(NCCOC)c(=O)c2=O)CC1 | 32.5%
12 | COc1ccc(CCN(C)C2CC(=O)N(c3ccccc3)C2=O)cc1OC (configuration not stated) | 51% (active)
13 | O=C(NC(N1CCOCC1)C(Cl)(Cl)Cl)c1ccc(Br)cc1 (configuration not stated) | -14.2%
14 | CN(C)CCNC=C(C(=O)Nc1ccc(Cl)cc1Cl)C(=O)Nc1ccc(Cl)cc1Cl | 36%
15 | O=c1c2c(C(F)(F)F)cc(C(F)(F)F)nc2[nH]n1-c1ccccc1 | 33%
16 | CCOC(=O)COc1ccc2ccccc2c1/C=C/[N+](=O)[O-] | 99.9% (active)
17 | COc1cc(CNC2CCCCCCC2)cc(Br)c1OCC#N | 32.9%
18 | CN(C)CCCN(C(=O)CCS(=O)(=O)c1ccccc1)c1nc2cc3c(cc2s1)OCO3 | 70.2% (active)
19 | COn1c2c(c3c4nonc4ccc31)CCCC2 | 31.4%
20 | Cc1csc(NC(=O)CCc2ccc(S(=O)(=O)N3CCOCC3)cc2)n1 | 40.8%
21 | CCCC(CCC)c1nc2ccncc2[nH]1 | 39.7%
22 | CNC(=O)C(NC(=O)c1ccccc1)=C(C)C | 38.2%
23 | Cc1ccc2cc3cc(C(=O)NCCCN4CCc5ccccc5C4)oc3nc2c1 | 35%
24 | CNC(=O)c1nnsc1S(=O)c1ccc(Cl)cc1 (configuration not stated) | 78.5% (active)
25 | C1CCC(C(CC2CCCCN2)C2CCCCC2)CC1 (configuration not stated) | 39.9%
26 | COc1ccc(/C=C2/CCc3ccccc3C2=O)cc1OC | 61.4% (active)

Row | SMILES | inhibition
27 | O=C(CSCc1cccc(Cl)c1)Nc1ccccc1-c1ccccc1 | 62.6% (active)
28 | CCNc1ccc(Br)cc(C(=O)/C=C/c2c(Cl)cccc2Cl)c1=O | 42.6%
29 | COC(=O)c1ccccc1NC(=O)N1CCN(C/C=C/c2ccccc2)CC1 | 42.6%
30 | Cc1cc(Nc2ccccc2)nc2cc(O)ccc12 | 99.1% (active)
31 | COc1ccc(OCC(O)Cn2c(=N)n(Cc3ccccc3)c3ccccc32)cc1 (configuration not stated) | 27.6%
32 | Cc1ccc(NC2(C#N)C(=O)Nc3ccccc32)cc1 (configuration not stated) | 38.2%
33 | COc1ccccc1C(=O)Nc1nc2nc(-c3ccccc3)cc(=O)n2[nH]1 | 15.4%
34 | COc1ccccc1NC1=C(N2CCCCC2)C(=O)c2ccccc2C1=O | 81.7% (active)
35 | CCOc1ccc(CNC(=O)c2cc3oc4ccccc4c3n2C)cc1 | 32.7%
36 | CCSc1nnc(-c2ccncc2)n1Cc1ccccc1 | 23.7%
37 | COC(=O)c1cccc(NC(=O)/C=C/c2ccc3c(c2)OCO3)c1 | 77.6% (active)
38 | COC(=O)/C=C/C(=O)Nc1cccc(C(F)(F)F)c1 | 60.1% (active)
39 | CCCNC(=O)c1cc2c3ccccc3n(C)c2s1 | 74.2% (active)
40 | COc1cc2ccccc2c2c1CCCC2=O | 30%
41 | Cc1ccc(-n2c(Cl)c(Cl)nc(Cl)c2=O)cc1 | 100% (active)
42 | O=C(N/N=C/c1cc2c3c(c1O)CCCN3CCC2)c1ccccc1O | 34.8%
43 | CSc1ccccc1NC(=O)Nc1ccccc1Cl | 49.8%
44 | NC(=O)c1ncc(C(F)(F)F)cc1Oc1ccc(C(F)(F)F)cc1 | 42.5%
45 | O=C1C(Cl)=C(N2CCN(c3ccccc3[N+](=O)[O-])CC2)C(=O)c2ccccc21 | 68.8% (active)
46 | CCC(C)NC(=O)c1cc2cc3ccc(OC)cc3nc2s1 (configuration not stated) | 56.8% (active)
47 | CC(C)CC(=O)/C(=C\c1ccc(Cl)cc1Cl)n1cncn1 | 101% (active)
48 | COc1ccc(NCc2ccc([N+](=O)[O-])s2)cc1 | 30.4%
49 | Cc1ccc(/C(COc2ccccc2O)=N\O)cc1 | 47.8%
50 | N/C(Cc1ccc(Cl)cc1)=N\OC(=O)C1CCCCC1 | 47.5%
51 | CCn1c(N2CCN(C(=O)C34CC5CC(CC(C5)C3)C4)CC2)nc2ccccc21 | 54.5% (active)
52 | Cc1ccc(Nc2nc(N)c([N+](=O)[O-])c(NCc3ccco3)n2)cc1C | 60.8% (active)

Reference: PubChem BioAssay AID488857 (Sanford-Burnham Center for Chemical Genomics, 2010)
